Out of some 50,000 compounds screened, about 800 (1.6%) showed an effect of 50% or more. This is one part of a sample in which strong results are shown more often than they occur.

In the experiment the target is Bcl-2-like protein 10 (Homo sapiens) (UniProt Q9HD36). The experiment can be described thus: TR3 peptide-Bcl-B binding displacers, biochemical primary FP assay, phenotype converters (AID 1240).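 Note: 0% = Bcl-B with tracer peptide and DMSO and 100% = tracer peptide lacking Bcl-B.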 Conditions: GST-Bcl-B / FITC-TR3 peptide fluorescence polarization; stronger effect = higher value; compound at 3.75 mg/L. (Polarisation of emitted light reports the rotation of a fluorescent probe.)
Bcl-2-like protein 10 (Homo sapiens), sequence (Q9HD36 whole entry, looked up): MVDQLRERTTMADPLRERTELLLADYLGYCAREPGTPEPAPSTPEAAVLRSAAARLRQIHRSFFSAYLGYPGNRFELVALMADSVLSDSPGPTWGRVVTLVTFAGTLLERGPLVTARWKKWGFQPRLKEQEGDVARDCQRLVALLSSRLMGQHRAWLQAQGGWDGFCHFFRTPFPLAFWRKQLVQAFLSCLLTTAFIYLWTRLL
Take `O=S(=O)(c1ccc(C=Nc2ccc(Br)cc2)cc1)c1ccc(C=Nc2ccc(Br)cc2)cc1`: the displacement is -8.7%.
With `COc1cccc(NC(=O)CCCN2C(=O)c3cccc4cccc(c34)C2=O)c1` the figure was 6.9%.
With `COc1cccc(C2NC(=O)NC(C)=C2C(=O)Nc2ccccc2C)c1` (stereo not drawn), the displacement is 4.3%.
Take `O=c1c2c(nc3cc(-c4cccs4)[nH]n13)CCC2`: the displacement stood at 5.7%.
Take `CCOc1cc(/C=C2/SC(N)=NC2=O)ccc1OCc1ccc(F)cc1`: the displacement is -15.9%.
Next, `COc1ccc(Br)cc1C(=O)Nc1ccc(C)cc1[N+](=O)[O-]`: 27.4%.
Next, `Cc1ccc(-c2nc(-c3cc4cc([N+](=O)[O-])cc(Br)c4oc3=O)cs2)c(C)c1`: 95.2%; `CCOc1ccc(/C=C2/C(=O)NC(=O)N(c3ccc(OC)cc3)C2=O)c(OCC)c1`: -4%.
With `CCOC(=O)c1cc(C#N)c(SCc2ccccc2)[nH]c1=O` the figure was -2.6%.
In the case of `CCC(Oc1ccccc1)C(=O)NC(C)c1ccccc1` (stereo not drawn), the displacement was -18.9%.
As for `CCOC(=O)C1=C(C)N=c2s/c(=C\c3c[nH]c4ccccc34)c(=O)n2C1c1cccc(OC)c1` (stereo not drawn), the displacement is 32.8%.
Regarding `COc1ccc(C2CC(c3ccc(F)cc3)=NN2c2ccccc2F)cc1OC` (stereo not drawn), the displacement stood at -4.3%.
Turning to `COc1ccc(CCNC(=O)c2ccc(Cl)c(Cl)c2)cc1OC`, the displacement was 6%.
As for `O=c1/c(=C/c2ccc3c(c2)OCO3)sc2nc3ccccc3n12`, the displacement is 69.3%.
Take `O=C1CS/C(=N/N=C/c2c3ccccc3cc3ccccc23)N1`: the displacement is -1.8%.
On to `Cc1cc(C)cc(N2C(=O)NC(=O)/C(=C\c3cc(Br)ccc3OCC(=O)O)C2=O)c1`, for which the displacement is -7.4%.
Take `COc1ccc(-n2c(=O)c3c4c(sc3n3c(SCCC(C)C)nnc23)CCCC4)cc1`: the displacement turned out to be 89.8%.
Consider `C=CCN1C(=O)/C(=C/c2ccccc2OCc2ccccc2Cl)SC1=S`, for which the displacement was 11.6%.
Turning to `COc1ccc(CN=Cc2c(O)n(-c3ccc(Cl)cc3)c(=O)[nH]c2=O)cc1`, the displacement is -6.6%.
Turning to `Cc1ccc(N[C@@H]2O[C@H](CO)[C@@H](O)[C@H](O)[C@@H]2O)cc1`, the displacement is 11%.
Take `Cc1ccsc1/C=C(\C#N)c1nc(-c2cccc(Br)c2)cs1`: the displacement was found to be 95.2%.
For `C=CCOc1ccc(/C=C2\C(=O)C(C(=O)OC)=C(C)N2c2ccc(C)cc2)cc1`, the displacement amounted to -24.7%.
Take `O=C(O)CCCCCN1C(=O)C(O)=C(C(=O)/C=C/c2ccccc2)C1c1cccc([N+](=O)[O-])c1` (stereo not drawn): the displacement was determined as 96.1%.
Turning to `COc1ccc(Cl)cc1C(=O)Nc1ccc(C)cc1C`, the displacement came to 10.1%.
For `C=CCN1C(=O)/C(=C\c2cc(Br)ccc2OCCOc2cccc(OC)c2)SC1=S`, the displacement was -43.6%.
Regarding `Cc1c(Cl)cccc1N1C(=O)c2ccccc2C1=O`, the displacement came to 7.1%.
For the compound `O=S(=O)(O)c1nc2ccccc2n1-c1ccccc1`, the displacement came out at -9.1%.
Regarding `COc1cc(OC)c(C=Nc2ccccc2C(=O)Nc2ccccc2)cc1Br`, the displacement was -6%.
Turning to `CCOC(=O)c1c(NC(=O)CC2Nc3ccccc3NC2=O)sc2c1CCCC2` (stereo not drawn), the displacement came out at 130%.
As to `CCc1c(C)nc(N)nc1N1CCCC1`, the displacement was determined as 13.1%.
With `COc1ccc(-c2csc(/C(C#N)=C/c3sccc3C)n2)cc1OC` the figure was 181%; with `Brc1ccc(C=NN2CCN(Cc3ccccc3)CC2)cc1`, -17.6%; with `CCOc1ccc(C(=O)N(C(=O)c2ccc(OCC)cc2)c2ncccc2C)cc1`, -0.9%.
